Source: the supplement of paper PMC6763611

Tested on: Plasmodium falciparum NF54
Experiment: growth inhibition relative to untreated control; higher = more inhibition
Details: 72 h
How it was run: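 Two media were used: minimal RPMI, and minimal RPMI carrying the chorismate end-products folate, pABA, pHBA, tyrosine, phenylalanine and tryptophan at 2.2 μM, 7.3 μM, 7.3 μM, 111 μM and 90 μM for the first five. In these media, P. falciparum NF54 ring stages (1% hematocrit, 1% parasitemia, 100 μL/well) were exposed in dark 96-well half-area plates to a single 5 μM or 1 μM test-compound dose for 72 h at 37 °C. Growth inhibition was then assessed with SYBR Green against untreated wells, subtracting background from uninfected erythrocytes.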

[1] = 1 µM, MM + chorismate end-products (CM screening medium)
[2] = 5 µM, MM + chorismate end-products (CM screening medium)

Row | SMILES | growth inhibition [1] [%] | growth inhibition (1 µM, minimal medium (MM)) [%] | growth inhibition [2] [%] | growth inhibition (5 µM, minimal medium (MM)) [%]
1 | Nc1nccc2ccc(-c3ccc4nccn4c3)cc12 | > 100 | > 100 | 97.8 | 88.2
2 | CCC(Sc1nc2ccccc2o1)C(=O)Nc1nccs1 (configuration not stated) | 66.4 | 33 | 60 | 3.39
3 | COc1cccc(OCC(=O)c2ccc(Br)cc2)c1 | < 0 | < 0 | < 0 | < 0
4 | COc1ccc(CCN2CCC(NCc3cccc(N(C)C)c3)CC2)cc1 | 88.1 | > 100 | > 100 | 94.6
5 | N#CCN(CCCCN1CCN(c2ccc(F)cc2)CC1)C(=O)OCc1ccccc1 | 20.2 | 7.66 | 32.3 | 18.1
6 | CN(C)c1cc(NC(=O)Nc2ccccc2)c2ccccc2n1 | 96 | 95.6 | 88.6 | 87.9
7 | CC1=Nc2ccc(Cl)cc2C(c2ccccc2)N1CCNC(=O)CN(C)C (configuration not stated) | 49 | 19 | > 100 | 89.7
8 | Cn1ccnc1CNCCS(=O)(=O)c1cccc(Nc2ccc(-c3cccc(F)c3)cn2)c1 | < 0 | < 0 | 26.9 | 3.75
9 | COc1ccc(N(CCc2cccc(C)n2)C(C)=O)cc1 | 16.2 | < 0 | < 0 | < 0
10 | Oc1c(I)cc(I)c2cccnc12 | 39.4 | 9.57 | < 0 | < 0
11 | CC1(C)Cc2c(c(N3CCOCC3)nc3snc(Br)c23)CO1 | 79.2 | 74.4 | 53.9 | 19.1
12 | CN1CCC(NCc2cccc(-c3ccc(S(=O)(=O)NCc4ccccc4)cc3)c2)CC1 | 96.4 | > 100 | 96 | 94.2
13 | COc1ccc(-c2nc(-c3cccc(NC(=O)Cc4ccc(F)cc4)c3)no2)cc1OC | 46.5 | 42.7 | 91.6 | 80.9
14 | CC(C(=O)N1CCCC1)N1CCN(S(=O)(=O)c2ccc(C(C)(C)C)cc2)CC1 (configuration not stated) | 37.6 | 71 | 67.3 | 33.4
15 | CC(C)(C)c1ccc(N[C@@H]2CCCC[C@H]2NC(=O)c2ccco2)cc1 | 20.8 | 20.6 | < 0 | 1.67
16 | Cc1nnc(NCc2cccc(Cl)c2)c2ccccc12 | 37.2 | 4.12 | 4.67 | < 0
17 | COc1ccccc1C(C)NCC(=O)Nc1cc(C(F)(F)F)ccc1Cl (configuration not stated) | 86.1 | 85.5 | 88.6 | 88
18 | CC(=O)Nc1ccc(NC(=O)c2cc(-c3cc(Cl)ccc3O)n[nH]2)cc1 | 96.6 | 95.3 | 96.3 | 90.8
19 | Clc1ccc(CCNc2cc(-c3ccccc3)nc3ncnn23)cc1 | < 0 | 0.487 | 5.05 | < 0
20 | CNc1nnc(Sc2cnn(-c3ccccc3)c(=O)c2Cl)s1 | 27 | 16.6 | 79.8 | 62.1
21 | CCc1ccc([C@@H]2C[C@H](C(F)(F)F)n3ncc(C(=O)NCc4ccc(OC)cc4)c3N2)cc1 | 31 | 6.61 | 24.8 | 3.56
22 | COc1ccc2nccc(NC(=O)C3CCN(CCc4ccc(Cl)cc4)CC3)c2n1 | 33.1 | 30.5 | 42.1 | 42.2
23 | COc1ccc(Oc2ccc([C@@H](C)N(C)c3ncc4c(N)nc(N)nc4n3)cc2)cc1 | 13.7 | < 0 | > 100 | 89.1
24 | COc1cccc(CC(=O)N2CCC(n3c(C)nc4ccc(F)cc43)CC2)c1 | > 100 | > 100 | > 100 | 95.6
25 | CC(C)C(C(=O)Nc1ccc(S(=O)(=O)N(C)C)cc1)c1ccc(Cl)cc1 (configuration not stated) | 96.6 | 94.8 | 98.6 | 90.3

Row | SMILES | growth inhibition [1] [%] | growth inhibition (1 µM, minimal medium (MM)) [%] | growth inhibition [2] [%] | growth inhibition (5 µM, minimal medium (MM)) [%]
26 | CC(C)(CN)c1nc(-c2ccc(Cl)c(O)c2)c(-c2ccnc(N)n2)[nH]1 | 78.9 | 70.8 | 30.1 | 6.08
27 | Cc1[nH]c2cc(F)cc(F)c2c(=O)c1-c1ccc(Oc2ccc(OC(F)(F)F)cc2)cc1 | 98.6 | 97.7 | 87.3 | > 100
28 | CN1CCN(S(=O)(=O)c2ccc(-c3ccc4c(Nc5ccc6nn[nH]c6c5)ccnc4c3)cc2)CC1 | 89.7 | > 100 | 92.9 | 95.1
29 | COc1ccc(N(CCc2cccc(C)n2)C(=O)C2CCCCC2)cc1 | 4.48 | 36.2 | 4.56 | 9.01
30 | Cc1nn(C(=O)Nc2cccc(C(F)(F)F)c2)c(C)c1Sc1ncccn1 | 0.416 | < 0 | 80.1 | 39.2
31 | Cc1cc(Cl)ccc1NC(=O)CCc1ccc(S(=O)(=O)NCC(C)C)cc1 | 23 | < 0 | 6.82 | < 0
32 | CCc1ccccc1-n1c(C)cn2c3c(=O)n(C(C(=O)OC)C(C)C)c(=O)n(C)c3nc12 (configuration not stated) | 72.6 | 83 | 84.3 | 87.9
33 | CCOc1ccc2cc(-c3nn(CC4CCN(C)CC4)c4ncnc(N)c34)ccc2c1 | 39.8 | 15.5 | 51.2 | 16.8
34 | c1ccc(C[C@@H]2CN(c3nccc(Oc4ccc(-n5ccnc5)cc4)n3)CCN2)cc1 | 98.3 | 97.5 | 95.3 | 95.3
35 | O=C(CN1CCOCC1)Nc1ccc2ncnc(Nc3ccc(OCc4cccc(F)c4)c(Cl)c3)c2c1 | 2.86 | 9.8 | 94.7 | 91.9
36 | CC(C)(C)c1cnc(NC(=O)c2ccccc2O)s1 | 38.5 | 7.86 | 51.6 | 3.99
37 | N#Cc1nc(-c2ccccc2F)oc1NCCc1ccccc1 | < 0 | < 0 | < 0 | 15.2
38 | COc1cccc2c(C)nc(N=C(N)N)nc12 | 70.2 | 71.3 | 92.4 | 89.2
39 | O=C(NC1CC1)c1ccc(N2CCOc3ccc(Cl)cc32)s1 | 91 | 82.1 | 95.1 | 91.5
40 | N#Cc1nc(-c2ccccc2)oc1S(=O)(=O)c1ccc(Cl)cc1 | 43.4 | 49.5 | 97.9 | 55
41 | COc1cc(C2=NCCN2)cc2cc(-c3ccc(C4=NCCN4)cc3)oc12 | 78 | > 100 | 98.4 | 100
42 | NCCN(C(=O)c1ccc(Cl)cc1Cl)c1ccc(OCc2ccc(Cl)cc2)cc1 | 33.8 | 27.2 | 97.9 | 91.1
43 | Cc1cc(C)cc(COc2ccc3c(C)c(CCC(=O)O)c(=O)oc3c2C)c1 | 22.5 | 15.7 | < 0 | < 0
44 | O=C(Nc1ccccc1)c1ccc(-c2cc3ccncc3cc2OC2CCNCC2)s1 | 98.5 | > 100 | 96.1 | 94.6
45 | COc1cc(NC(=O)Cc2nn(C)c(=O)c3ccccc23)ccc1Cl | 16.1 | 5.71 | 15.2 | < 0
46 | FC(F)(F)c1cnc(Sc2nnc(-c3ccncc3)o2)c(Cl)c1 | 53 | 61.3 | 64 | < 0
47 | O=C(Nc1nc(-c2ccccn2)cs1)C1CC1c1ccccc1F (configuration not stated) | 16 | < 0 | 54.3 | 26.1
48 | CCc1ccc(S(=O)(=O)Nc2cc(CN3CCN(CCC(C)C)CC3)ccc2C)cc1 | 31.6 | 4.88 | 64.6 | 13.6
49 | CCCS(=O)(=O)N1CCC(CO)(Cc2ccccc2C(F)(F)F)CC1 | 46.8 | 69.6 | 99.7 | 87.9
50 | COc1cc(OC)cc(C(=O)NCC2Cc3cc(Cl)cc(-c4ccncc4)c3O2)c1 (configuration not stated) | 91.9 | > 100 | 93 | 91.9

Row | SMILES | growth inhibition [1] [%] | growth inhibition (1 µM, minimal medium (MM)) [%] | growth inhibition [2] [%] | growth inhibition (5 µM, minimal medium (MM)) [%]
51 | Nc1nc(N)c2c3c(sc2n1)CN(Cc1ccccc1)CC3 | 55.2 | 96.8 | 60.8 | 91.9
52 | CC(C)c1ncc(-c2ccncc2)c([C@H]2CC[C@H](CNC(=O)c3cccnc3)CC2)n1 | 77.1 | 76 | 92.5 | 92
53 | Brc1c(-c2ccc3c(c2)OCO3)nc2ncccn12 | < 0 | < 0 | 29.5 | < 0
54 | NC(=O)c1cc(Br)ccc1OCCOc1ccccc1 | 14.5 | < 0 | 28.6 | < 0
55 | Cc1ccc(-c2cc(C(=O)Nc3cccnc3)c3cc(Br)ccc3n2)cc1 | 92.4 | 95.2 | 98.3 | 86.3
56 | CCc1cc(=O)n(C)c(SC(C)C(=O)Nc2ccc(F)cc2)n1 (configuration not stated) | < 0 | 2.62 | 96.9 | 94.5
57 | CC(C(=O)Nc1ccc2oc(-c3ccncc3)nc2c1)c1ccccc1 (configuration not stated) | 14.6 | < 0 | < 0 | < 0
58 | Cc1ccc(NC(=O)CC2COc3ccccc3O2)cc1Cl (configuration not stated) | 23.4 | 10.6 | < 0 | < 0
59 | CCc1c(C)nc(-n2nc(C)cc2NC(=O)c2ccccc2SC)[nH]c1=O | 72.1 | 60.2 | 86.1 | 79.9
60 | CC(C)(C)OC(=O)N1CCC(Cn2nc(-c3cnc4ccccc4c3)c3c(N)ncnc32)CC1 | > 100 | < 0 | 64.1 | 52.3
61 | COc1cccc(-c2cc3c(Nc4cccnc4)nccc3[nH]2)c1 | 91 | 18.4 | 94.2 | 94.8
62 | CC(C)(C)OC(=O)N1CCN(c2nccc(-c3ccc(-c4ccc(Cl)cc4)s3)n2)CC1 | < 0 | 2.86 | 64.1 | 11.6
63 | Nc1ccc(C(=O)Nc2ccc(-c3nc4ccccc4o3)cc2)cc1 | 23.2 | 18.2 | 55.7 | 26.5
64 | O=C(NCCN1CCCC1)c1cc(NCCCCN2CCC(F)(F)CC2)nc2ccc(Cl)cc12 | 100 | 98.4 | 90.7 | 96.9
65 | c1csc(-c2cnc3sc(NCC4CCOCC4)nn23)c1 | 60.9 | 68.8 | > 100 | 95
66 | CN1CCN(c2nccc3nc(-c4ccc(F)c(F)c4)[nH]c23)CC1 | 58.8 | 66.9 | > 100 | 91.1
67 | COc1ccc(C2=NCCN2)cc1-c1cn(-c2cccc(C3=NCCN3)c2)nn1 | 84.5 | 80.4 | > 100 | 91.6
68 | COc1cc(C2=NCCN2)ccc1-n1cc(-c2cccc(C3=NCCN3)c2)nn1 | 51.9 | 55 | 66.5 | 19.2
69 | COc1ccc(CN2CCOc3ccc(C(C)(O)CN(C)C)cc3C2)cc1C (configuration not stated) | 78.6 | 75 | 66.7 | 21.7
70 | CC1CCCCN1C(=O)NCCc1coc(-c2ccc(F)cc2)n1 (configuration not stated) | < 0 | 8.79 | < 0 | < 0
71 | O=C(Nc1nnc(S)s1)c1cc(Br)ccc1Cl | 31.8 | 9.59 | < 0 | < 0
72 | CCC(C)NC(=O)c1ccc(NC(=O)C2(c3ccccc3)CCCC2)cc1 (configuration not stated) | 58 | 17.8 | 61.1 | 65.4
73 | CN(C)CCNC(=O)N1CCCN(c2ncnc3cc(-c4ccccc4)sc23)CC1 | 72.9 | 99.2 | > 100 | 87
